# From PubChem
# S2 tox = Viability Counterscreen for Primary qHTS for Inhibitors of ATXN expression | S2 cells (HEK-293 line with an ATXN2-luciferase reporter) viability, CellTiter-Fluor protease fluorescence, 24 h | Potency, µM (titrated, usually from 56.7 µM), most hits filed as cytotoxic | actives 0.49% (n = 400,000) | AID 651635, 2014; further: nearly all actives have a fitted effect of over 40% in size
# RORg inh = qHTS for inhibitors of ROR gamma transcriptional activity | Nuclear receptor ROR-gamma (Mus musculus), P51450 | Drosophila S2 Gal4-RORgamma UAS-luciferase reporter, 20 h | Potency, µM (series often up to 53.6 µM), without a hit: at the top dose activity change, negative = inhibition, most hits filed as inhibitors | actives 5.4% (n = 310,000) | AID 2551, 2010; further: on the % scale 0 is the no-effect control and ±100 the full control effect; nearly all actives have a fitted effect of over 60% in size
# Target sequence (P51450 whole entry, looked up, the tested form may be a part): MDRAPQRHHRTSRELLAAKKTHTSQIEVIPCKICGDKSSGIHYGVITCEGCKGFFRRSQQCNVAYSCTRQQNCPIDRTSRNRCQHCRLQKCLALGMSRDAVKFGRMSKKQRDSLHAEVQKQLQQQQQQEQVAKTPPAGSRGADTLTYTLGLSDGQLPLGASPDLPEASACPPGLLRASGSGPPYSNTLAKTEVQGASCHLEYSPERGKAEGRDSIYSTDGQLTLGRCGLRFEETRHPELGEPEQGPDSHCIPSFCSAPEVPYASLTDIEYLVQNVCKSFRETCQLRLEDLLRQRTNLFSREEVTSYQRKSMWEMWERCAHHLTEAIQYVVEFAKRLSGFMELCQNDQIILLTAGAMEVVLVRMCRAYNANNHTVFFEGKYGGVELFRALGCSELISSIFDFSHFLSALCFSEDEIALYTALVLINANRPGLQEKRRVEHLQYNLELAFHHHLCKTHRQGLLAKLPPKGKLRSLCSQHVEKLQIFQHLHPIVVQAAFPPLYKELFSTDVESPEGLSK
#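 Compounds are pin-transferred onto Drosophila Schneider cells expressing a copper-inducible Gal4–ROR gamma transactivation domain fusion. After 1 hr, copper sulfate is added to 700 uM final; luciferase is read 20 hr later.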
# ATXN2 expr inh = Primary qHTS for Inhibitors of ATXN expression. HEK-293 ATXN2-luciferase reporter, luminescence, 24 h. Potency, µM (doses to about 57 µM), for inactives: at the highest dose activity change, negative = inhibition, hits mostly inhibitors. actives 0.72% (n = 360,000). AID 1745845, 2022; further: on the % scale 0 is the no-effect control and ±100 the full control effect; nearly all actives have a fitted effect of over 55% in size
#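 qHTS (up to 57 uM final) was run with 24 h compound exposure of reporter cells at 37 °C. Each well was multiplexed: SteadyGlo luminescence measured ATXN2-luciferase expression after a fluorogenic Gly-Phe-AFC viability readout (25 uM final).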
# Gal4-VP16 FLuc = VP16 counterscreen qHTS for inhibitors of ROR gamma transcriptional activity | actives 3.5% (n = 310,000) | Drosophila S2 Gal4-VP16 UAS-luciferase, luminescence, 20 h | Potency, µM (titrated, usually from 53.6 µM), for the others: top-dose activity, negative = inhibition, most hits filed as inhibitors | AID 2546, 2010;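 further: Gal4-VP16 expression switched on by copper sulfate through the metallothionein promoter; on the % scale 0 is the no-effect control and ±100 the full control effect; nearly all actives have a fitted effect of over 50% in size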
# TGFb SMAD3 inh = qHTS for Inhibitors of TGF-b | HepG2 CAGA-GFP TGF-b/SMAD3 reporter, GFP fluorescence, 18 h; TGF-beta stimulated, 500 pg/mL final | actives 1.2% (n = 410,000) | Potency, µM (doses to about 46.1 µM), for the others: at the highest dose activity, negative = inhibition, actives largely listed as inhibitors | AID 588855, 2011; further: on the % scale 0 is the no-effect control and ±100 the full control effect; nearly all actives have a fitted effect of over 65% in size
#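 TGF-beta reporter screen: HEPG2 CAGA-GFP, 1% FBS, 500 pg/mL TGF-beta final, 18 h; per-cell GFP summed per well; curves fitted and categorized by class.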
# HepG2 tox-1 = qHTS for Inhibitors of TGF-b: Cytotox Counterscreen. actives 0.76% (n = 410,000). Potency, µM (top dose mostly 46.1 µM), without a hit: top-dose activity change, negative = cytotoxicity, most hits filed as cytotoxic. HepG2 CAGA-GFP viability, ATP luminescence, 18 h
#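 CellTiter-Glo luminescence gave cytotoxicity after 18 hours at 37 degrees C. The cells were HepG2 CAGA-GFP in 1% FBS DMEM, stimulated with 500 pg/mL TGF-beta after compound addition. %Activity was normalised to no-cell wells (complete cell-killing) and DMSO (no toxicity), and curves were fitted and classified.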
# TGFb CAGA inh = qHTS for Inhibitors of TGF-b: Confirmation of Cherry Picks; HepG2 CAGA-GFP TGF-b reporter, GFP fluorescence, 18 h; cells stimulated with TGF-beta, 500 pg/mL; shares compounds with TGFb SMAD3 inh; actives 63% (n = 1,600); AID 720534, 2013; Potency, µM (doses to about 46.1 µM), for the others: top-dose activity, negative = inhibition, actives largely listed as inhibitors; further: on the % scale 0 is the no-effect control and ±100 the full control effect; nearly all actives have a fitted effect of over 65% in size
# HepG2 tox-2 = qHTS for Inhibitors of TGF-b: Cytotox Counterscreen for Cherry Picks | shares compounds with TGFb SMAD3 inh | HepG2 CAGA-GFP viability, ATP luminescence, 18 h; cells stimulated with TGF-beta, 500 pg/mL | Potency, µM (highest dose often 46.1 µM), for the others: at the top dose activity, negative = cytotoxicity, hits mostly inhibitors | actives 27% (n = 1,600); further: on the % scale 0 is the no-effect control and ±100 the full control effect; nearly all actives have a fitted effect of over 70% in size
# TGFb CCL64 inh = qHTS for Inhibitors of TGF-b: CCL64 Cells Orthogonal Assay for Cherry Picks; CCL64 CAGA-GFP reporter, TGF-b stimulated, GFP fluorescence, 18 h; shares compounds with TGFb SMAD3 inh; Potency, µM (doses to about 46.1 µM), inactives show at the highest dose activity, negative = inhibition, most hits filed as inhibitors; actives 41% (n = 1,600); further: nearly all actives have a fitted effect of over 65% in size
# COP TGFb inh = qHTS for Inhibitors of TGF-b: Hit Validation in HepG2 Cells using COP promoter | shares compounds with TGFb SMAD3 inh | HepG2 COP-GFP TGF-b reporter, GFP fluorescence, 18 h; cells stimulated by added recombinant TGF-beta | Potency, µM (top dose mostly 46.1 µM), inactives show at the highest dose activity, negative = inhibition, actives largely listed as inhibitors | actives 3% (n = 1,600) | AID 720537, 2013; further: nearly all actives have a fitted effect of over 70% in size
# * = called active by the depositor; i = inactive; ? = inconclusive; / = no result shown; [ ] = remark or other dose. Compounds with a hit are over-represented: about 6.3% of the library has one in this group of screens. The call rests on the fitted dose curve; in most records, active means well fitted curve in the direction sought with a large enough effect; inconclusive means small, poorly fitted or top-dose-only effect, or another doubt; inactive means no such curve, though single readings can be large; an effect the other way counts as inactive or inconclusive. Potency means the concentration at half of the fitted maximal effect.
SMILES,S2 tox,RORg inh,ATXN2 expr inh,Gal4-VP16 FLuc,TGFb SMAD3 inh,HepG2 tox-1,TGFb CAGA inh,HepG2 tox-2,TGFb CCL64 inh,COP TGFb inh
CC(C)C[C@@H]1CN(CCCC[C@H]2CNC(=O)C(=O)N2CCC2CCCCC2)C(=O)C(=O)N1CC1CCCCC1,i,/,-4%,/,/,/,/,/,/,/
COc1ccc(/C=C/C(=O)c2ccccc2)cc1Cn1nnc2ccccc21,/,?,?,?,8.9µM*,-17%,6.5µM*,23µM*,23µM*,0%
c1ccc(CN2CCN(C3=Nc4cccc5cccc3c45)CC2)cc1,i,?,0%,-24%,-3%,-25%,/,/,/,/
CCOc1ccc(-c2cc3nc(C4CCN(C(=O)OC(C)(C)C)CC4)c(C(=O)Nc4ccc(C)c(F)c4)cn3n2)cc1,i,/,11%,/,?,-70%,/,/,/,/
Cc1ccc(NC(=O)c2ccc(Nc3c([N+](=O)[O-])cc([N+](=O)[O-])cc3[N+](=O)[O-])cc2)cc1,/,?,20µM*,1.3µM*,13µM*,13%,8.2µM*,?,6.5µM*,38%
Cc1ccc(Cc2c(-c3ccc(Cl)cc3)nc3cc(C)c(Br)c(C)n23)cc1,i,/,5%,/,11µM*,-21%,21µM*,-24%,-18%,-7%
CC[C@]12c3[nH]c4ccc(OC)cc4c3CCN1C(=O)C(CC(=O)NCC13CC4CC(CC(C4)C1)C3)C[C@@H]2C(=O)N1CCN(C(=O)c2ccco2)CC1 (some centres not stated),?,/,?,/,?,-4%,/,/,/,/
Cc1cc(C(=O)N/N=C\c2ccc(COc3ccc([N+](=O)[O-])cc3)o2)ccc1[N+](=O)[O-],?,11µM*,-38%,?,15%,-20%,/,/,/,/
C[C@](N)(C(=O)O)c1ccc(-c2nn[nH]n2)cc1,/,41%,/,8%,/,/,/,/,/,/
COc1ccc(/C=C/C(=O)c2c(OC)cc(O)cc2OC)cc1,/,13%,/,?,/,/,/,/,/,/
COc1cc(=O)n2c(c1C(=O)N(C)Cc1cscn1)CCN(C(=O)c1ccc(C)c(C)c1)CC2,i,/,/,/,/,/,/,/,/,/
CCn1c(=O)c(C(=O)NCc2ccc(Cl)cc2)c(O)c2ccccc21,?,?,?,6%,26%,3%,/,/,/,/
COc1cc(Nc2ccn3nc(-c4ccc(F)cc4)cc3n2)cc(OC)c1OC,i,/,13%,/,-3%,-13%,/,/,/,/
CCC(=O)N1CCN(c2ccc(Cl)cc2NC(=S)NC(=O)c2ccco2)CC1,i,/,-9%,/,10%,-14%,/,/,/,/
O=C(Nc1cc(S(=O)(=O)Nc2ccc(Cl)cc2)ccc1O)c1ccc(S(=O)(=O)N2CCCCCC2)cc1,i,?,-32%,?,?,-62%,/,/,/,/
C[C@]12c3[nH]c4cc(-c5ccco5)ccc4c3CCN1C(=O)[C@@H](CC(=O)NCc1cccc(C(F)(F)F)c1)C[C@@H]2C(=O)N1CCCCC1,?,/,?,/,7.9µM*,-28%,16µM*,?,?,55%
C=CCn1c(-c2ccc(=O)n(Cc3ccccc3)c2)n[nH]c1=S,/,-27%,/,-9%,/,/,/,/,/,/
CC(C)N(C(=O)[C@H]1C[C@H](CC(=O)NCC23CC4CC(CC(C4)C2)C3)C(=O)N2CCc3c([nH]c4ccc(Cl)cc34)[C@]12C)C(C)C,?,/,?,/,8.9µM*,-76%,12µM*,?,13µM*,53%
COc1ccc(CN2CCCC(n3cc(C(=O)N4CCCCC4)nn3)C2)cc1OC (configuration not stated),i,/,/,/,/,/,/,/,/,/
CCOC(=O)N/N=C1/C[C@@H](O)[C@@H](O)[C@@H]2[C@@H]3C(=O)N(C(C)(C)C)C(=O)[C@H]3CC[C@@H]12,/,-1%[10 µM],/,7%[10 µM],/,/,/,/,/,/
NC(=S)NNc1cccc(Cl)c1,i,5.6µM*,-13%,16µM*,-13%,-1%,/,/,/,/
Cc1ccccc1OCC(O)CNC1CCC(NCC(O)COc2ccccc2C)CC1 (configuration not stated),?,?,?,?,5.6µM*,1.8µM*,4.6µM*,5.2µM*,?,?
CCC(C)Nc1nc(-c2ccccn2)nc2ccccc12 (configuration not stated),?,0.71µM*,?,3.5µM*,?,-14%,15µM*,?,12µM*,72%
O=C(COC(=O)c1cc(S(=O)(=O)N2CCOCC2)ccc1O)Nc1ccc2c(c1)OCO2,i,/,5%,/,18%,14%,/,/,/,/
COc1ccccc1/C=C/C(=O)Nc1cccc(C(C)=O)c1,i,-15%,/,?,17%,0%,/,/,/,/
NC(Cc1ccc(F)cc1)c1csc(Nc2ccc(C(F)(F)F)cn2)n1 (configuration not stated),/,/,?,/,10µM*,-111%,?,?,?,-27%
CN(C)c1ccc(N=Nc2ccccc2C(=O)O)cc1,/,/,/,/,-7%,3%,/,/,/,/
